{"source": "PubChem BioAssay AID588590", "about": "(National Center for Advancing Translational Sciences (NCATS), 2011)", "note": "Where “and” joins values, the source holds several entries; their conditions need not be identical. Identical values can stand only once. Hit rate of the full screen: of about 390,000 compounds, about 4,000 (1%) were called active. Roughly 7% stayed inconclusive and do not appear here. Calls follow the shape of the dose curve; as a rule, active = well fitted inhibition curve with a large enough effect; inconclusive = small, poorly fitted or top-dose-only effect, or another doubt; inactive = no such curve, though single readings can be large or run the other way. Shown is part of a subset that was picked to be rich in actives. Some compounds were tested as several samples or in several runs, with calls that do not always agree. Potency is read from the fitted curve at half-maximal effect.", "data": [{"biological_target": "DNA polymerase iota (Homo sapiens) (UniProt Q9UNA4)", "sequence (Q9UNA4 whole entry, looked up)": "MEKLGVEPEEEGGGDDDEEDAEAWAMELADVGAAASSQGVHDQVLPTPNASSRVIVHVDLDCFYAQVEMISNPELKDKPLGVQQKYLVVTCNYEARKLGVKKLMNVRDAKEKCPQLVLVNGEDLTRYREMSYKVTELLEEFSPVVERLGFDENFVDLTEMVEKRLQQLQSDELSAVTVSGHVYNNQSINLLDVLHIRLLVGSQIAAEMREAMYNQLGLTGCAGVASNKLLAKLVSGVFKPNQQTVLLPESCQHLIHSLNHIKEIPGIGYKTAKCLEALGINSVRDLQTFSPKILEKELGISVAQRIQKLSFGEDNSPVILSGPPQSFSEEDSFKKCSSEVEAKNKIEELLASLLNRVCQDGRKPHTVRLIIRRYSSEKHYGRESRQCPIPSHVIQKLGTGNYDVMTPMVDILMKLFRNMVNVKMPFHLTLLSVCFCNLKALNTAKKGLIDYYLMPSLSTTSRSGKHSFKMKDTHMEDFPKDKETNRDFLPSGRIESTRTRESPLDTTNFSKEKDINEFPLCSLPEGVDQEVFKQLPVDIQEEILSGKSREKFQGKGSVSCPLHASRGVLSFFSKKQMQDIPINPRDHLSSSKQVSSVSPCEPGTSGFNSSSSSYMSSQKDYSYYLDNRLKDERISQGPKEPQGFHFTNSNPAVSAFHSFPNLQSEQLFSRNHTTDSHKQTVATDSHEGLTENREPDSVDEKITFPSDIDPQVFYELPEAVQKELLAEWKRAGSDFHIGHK", "test": "qHTS for Inhibitors of Polymerase Iota", "conditions": "Pol iota fluorescent replication assay, 10 min; series mostly up to 115 µM; activity, negative = inhibition: at the top concentration", "outline": "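Fluorescent replication assay read twice, at 0 min and 10 min after adding 50 nM (final) substrate. Enzyme (10 nM) and compounds were first incubated 15 min at room temperature; enzyme-free buffer wells were negative controls.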", "values": [{"smiles": "CN(Cc1ccccc1)c1ncnc2onc(-c3ccc(F)cc3)c12", "activity, negative = inhibition": "-14.9% (inactive)"}, {"smiles": "CCOc1ccc(N(C)S(=O)(=O)c2cc(-c3cnc(C)o3)ccc2OC)cc1", "activity, negative = inhibition": "10.1% (inactive)"}, {"smiles": "COc1ccccc1-c1ccnc2[nH]n(-c3ccccc3)c(=O)c12", "activity, negative = inhibition": "-9.07% (inactive)"}, {"smiles": "CC(C)(C)c1ccc(C(=O)C[n+]2cccc3cc(Cl)ccc32)cc1", "activity, negative = inhibition": "25.7% (inactive)"}, {"smiles": "CCCS(=O)(=O)Nc1cccc(-c2cn3ccsc3n2)c1", "activity, negative = inhibition": "0.928% (inactive)"}, {"smiles": "CCN(CC)C(=O)CSc1nc2ccsc2c(=O)n1Cc1ccccc1Cl", "activity, negative = inhibition": "-9.3% (inactive)"}, {"smiles": "O=C(NNc1c2ccccc2nc2ccccc12)c1cc2ccccc2cc1O", "Potency": "39.8 µM (active)"}, {"smiles": "O=[N+]([O-])c1ccc(/C=C/c2ccc3cccnc3c2)cc1", "activity, negative = inhibition": "15.2% (inactive)"}, {"smiles": "CCN1CCN(C(c2ccc(C)cc2)c2c(O)cc(C)n(Cc3ccco3)c2=O)CC1", "note": "(stereo not drawn)", "activity, negative = inhibition": "24.1% (inactive)"}, {"smiles": "Cc1cccc(-n2ncc(C(=O)N3CCN(c4ccc(Cl)cc4)CC3)c2C2CCN(C(=O)OC(C)(C)C)CC2)c1", "activity, negative = inhibition": "16.7% (inactive)"}, {"smiles": "C/C=C/NNC(=O)Cc1ccc(OC)cc1", "activity, negative = inhibition": "11.8% (inactive)"}, {"smiles": "N#Cc1ccc[n+](CC(=O)c2ccc(O)c(O)c2)c1", "Potency": "0.891 µM (active)"}, {"smiles": "Cc1ccc(C)c2sc(NC(=O)c3ccc(S(=O)(=O)N4CCCC4)cc3)nc12", "activity, negative = inhibition": "13.9% (inactive)"}, {"smiles": "COc1cccc(N=C2SC(C(=O)Nc3cccc(Cl)c3)CC(=O)N2C)c1", "note": "(stereo not drawn)", "activity, negative = inhibition": "-6.41% (inactive)"}, {"smiles": "Oc1cc(O)c2c(c1)OC(c1ccc(O)c(O)c1)C(O)C2", "note": "(stereo not drawn)", "Potency": "79.4 µM (active)"}, {"smiles": "COC(=O)c1scc(-c2ccccc2)c1S(=O)(=O)Nc1ccccc1", "activity, negative = inhibition": "2.13% (inactive)"}, {"smiles": "O=C(CCc1nc2sc3c(c2c(=O)[nH]1)CCCC3)NCC(=O)Nc1ccccc1Br", "Potency": "50.1 µM (active)"}, {"smiles": "Cc1ccc(S(=O)(=O)N2CCN(S(=O)(=O)N3CCOCC3)CC2)cc1", "activity, negative = inhibition": "-16.2% (inactive)"}, {"smiles": "Cc1cc(NC(=O)CSc2ncc(C(=O)Nc3ccc(Cl)cc3)c(=O)n2C)no1", "activity, negative = inhibition": "-8.21% (inactive)"}, {"smiles": "CC(C)c1ccc(NC(=S)NNc2ccc(Cl)c(C(=O)O)c2)cc1", "Potency": "11.2 µM (active)"}, {"smiles": "Cc1ccccc1NC(=O)CN1C(=O)C(C)(C)c2ccccc21", "activity, negative = inhibition": "18.5% (inactive)"}, {"smiles": "Cc1ccc(-n2c(=O)c3cccnc3n2CC(=O)NCc2ccc(F)cc2)cc1C", "activity, negative = inhibition": "22.8% (inactive)"}, {"smiles": "CCN(CC)CCNC(=O)CN1N=C(c2ccc(OC)cc2)CCC1=O", "activity, negative = inhibition": "1.32% (inactive)"}, {"smiles": "CN(C)c1nccc(NCc2ccccc2)c1C#N", "activity, negative = inhibition": "18.2% (inactive)"}, {"smiles": "COc1cc(Nc2nc(-c3ccc(OC)c(OC)c3)nc3ccccc23)cc(OC)c1", "activity, negative = inhibition": "6.46% (inactive)"}, {"smiles": "COc1ccc(NC(=O)c2sc(N3CCOCC3)nc2-c2ccccc2)c(OC)c1", "activity, negative = inhibition": "-0.489% (inactive)"}, {"smiles": "O=C(NC(=S)Nc1cc(C(F)(F)F)ccc1N1CCOCC1)c1ccc(-c2cccc(Cl)c2)o1", "activity, negative = inhibition": "-8.99% (inactive)"}, {"smiles": "COc1ccc(CCNC(=O)c2nn(C)c3c2CSc2ccccc2-3)cc1OC", "activity, negative = inhibition": "-19.9% (inactive)"}, {"smiles": "COc1ccc(N2CCN(S(=O)(=O)c3ccc4c(c3)NC(=O)C(C)C(=O)N4)CC2)cc1", "note": "(stereo not drawn)", "activity, negative = inhibition": "-18.4% (inactive)"}, {"smiles": "CCOc1ccc(Nc2oc(/C=C/c3ccc(F)cc3)nc2C#N)cc1", "activity, negative = inhibition": "-6.11% (inactive)"}, {"smiles": "Cc1ccc(-c2nnc(Nc3ccc(OCC(N)=O)cc3)c3ccccc23)cc1S(=O)(=O)NCC1CCCO1", "note": "(stereo not drawn)", "activity, negative = inhibition": "-5.22% (inactive)"}, {"smiles": "CC1CCCCN1S(=O)(=O)c1ccc(F)c(C(=O)Nc2ccccc2C(F)(F)F)c1", "note": "(stereo not drawn)", "activity, negative = inhibition": "13.6% (inactive)"}, {"smiles": "CCN(CC)S(=O)(=O)c1cccc(-c2n[nH]c(=S)n2/N=C/c2ccc(C(=O)OC)cc2)c1", "activity, negative = inhibition": "10.3% (inactive)"}, {"smiles": "Cc1ccc2nc(-c3ccc(C)c(NC(=O)Cc4ccccc4)c3)oc2c1", "activity, negative = inhibition": "17.9% (inactive)"}, {"smiles": "O=C(Nc1ccc(OC(F)(F)F)cc1)C1CCCN(S(=O)(=O)c2ccc(Br)s2)C1", "note": "(stereo not drawn)", "activity, negative = inhibition": "22.4% (inactive)"}, {"smiles": "CCC(CC)c1nn2cc(-c3ccccc3)nc2s1", "activity, negative = inhibition": "-4.42% (inactive)"}, {"smiles": "CC(NC(=O)c1ccc(N2CCNCC2)c([N+](=O)[O-])c1)C12CC3CC(CC(C3)C1)C2", "note": "(stereo not drawn)", "activity, negative = inhibition": "6.58% (inactive)"}, {"smiles": "O=C(O)C1=C/C(=C/C=[N+]2c3cc(O)c(O[C@H]4OC(CO)[C@@H](O)[C@@H](O)[C@@H]4O)cc3C[C@@H]2C(=O)[O-])C[C@H](C(=O)O)N1", "note": "(stereo partly drawn)", "activity, negative = inhibition": "-28% (inactive)"}, {"smiles": "O=C(Cn1c(=O)n(-c2ccc(F)cc2)c(=O)c2sc3ccccc3c21)NC1CCCC1", "activity, negative = inhibition": "-2.5% (inactive)"}, {"smiles": "COc1cc(/C=C2/SC(=S)N(Cc3ccccc3)C2=O)cc(OC)c1O", "Potency": "44.7 µM (active)"}, {"smiles": "Cc1ccc(NC(=O)Cn2nnc3sc4c(c3c2=O)CCC(C)C4)cc1", "note": "(stereo not drawn)", "activity, negative = inhibition": "20% (inactive)"}, {"smiles": "COc1cc(Cl)c(C)cc1NC(=O)CCc1nc2cccnc2n1Cc1cccs1", "activity, negative = inhibition": "-4.61% (inactive)"}, {"smiles": "O=c1c2c(-c3ccccc3)ccnc2[nH]n1-c1ccccc1", "Potency": "inactive and 89.1 µM (active)"}, {"smiles": "CC(C)c1ccc(NC(=O)Cn2nnc(C(=O)NCCc3ccccc3)c2N)cc1", "Potency": "79.4 µM (active)"}, {"smiles": "CC1CCN(c2nc3ccc(C(=O)N4CCN(c5ccccc5)CC4)cc3s2)CC1", "activity, negative = inhibition": "-4.14% (inactive)"}, {"smiles": "O=C(COC(=O)CCc1ccc(S(=O)(=O)N2CCOCC2)cc1)Nc1cccc(Cl)c1", "activity, negative = inhibition": "108% (inactive)"}, {"smiles": "CCOC(=O)c1scc(-c2ccccc2)c1S(=O)(=O)Nc1ccccc1F", "activity, negative = inhibition": "-22.6% (inactive)"}, {"smiles": "COc1ccc(NC(=O)COCc2cc(-c3ccco3)on2)cc1", "activity, negative = inhibition": "-14.4% (inactive)"}]}]}
